A selection: hits, their analogues and other compounds. The true share with any hit is near 4.1%.
ssDAF-12 act = activators of S. stercoralis DAF-12 nuclear receptor; activation, % at 6.8 µM; HEK293 ssDAF-12/GRIP1 lit1-tk-luc reporter, luminescence; % of 3 µM dafachronic acid response; hit rate 1% among 370,000; AID 652126;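 active = activation above the mean over all tested compounds plus 3 SD, cut at about 0.9% in these data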;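 also: 0% = DMSO-only wells and 100% = 3 µM delta7-dafachronic acid wells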
hcDAF-12 act = H. contortus DAF-12 activation, primary screen | activation, % at 6.8 µM | HEK293 hcDAF-12 lit1-tk-luc reporter, luminescence; 0% DMSO, 100% Δ7-dafachronic acid | hit rate 1.4% among 370,000;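 active = activation above the mean of all tested compounds plus 3 SD, cut at about 5.5% in these data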;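 also: 100% = response to 3 µM Δ7-dafachronic acid high control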
DAX1 inh-1 = inhibitors of human orphan nuclear receptor DAX1 (NR0B1); hit rate 0.99% among 340,000; inhibition, % at 6.75 µM; HEK293 Gal4-DAX1 luciferase reporter, luminescence; P51843;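 active = inhibition above the mean over all tested compounds plus 3 SD, cut at about 4.2% in these data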;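 also: 0% = DAX1-transfected cells with DMSO and 100% = empty-vector control cells with DMSO; inhibition shows as a rise in luminescence from relieved DAX1 repression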
Target sequence (P51843 207-470 limits assumed): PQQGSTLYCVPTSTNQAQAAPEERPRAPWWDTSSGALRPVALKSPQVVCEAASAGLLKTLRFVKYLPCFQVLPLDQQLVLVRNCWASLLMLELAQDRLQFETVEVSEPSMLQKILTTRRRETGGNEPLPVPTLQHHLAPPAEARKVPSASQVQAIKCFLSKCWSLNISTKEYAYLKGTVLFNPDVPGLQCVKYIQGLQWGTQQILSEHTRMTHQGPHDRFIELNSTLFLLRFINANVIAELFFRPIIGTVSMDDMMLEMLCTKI
hgDAF12 agonist = hgDAF-12 agonism, primary luciferase screen; HEK293 GAL4-hgDAF12 UAS-luciferase reporter, agonist luminescence; normalized to butyrate control; activation, % at 6.8 µM; hit rate 1.8% among 370,000; AID 687014;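 active = activation above a cutoff set at the mean of all screened compounds plus 3 SD, cut at about 10% in these data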;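 also: 0% = DMSO wells and 100% = sodium butyrate wells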
DAX1 inh-2 = DAX1 (NR0B1) inhibition, primary screen; HEK293T StAR-luciferase reporter, SF-1/DAX-1 repression relief; inhibition, % at 6.8 µM; hit rate 1.1% among 370,000; AID 652010;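 active = inhibition above the mean over all tested compounds plus 3 SD, cut at about 3.6% in these data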;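 also: 0% = DAX-1 cells with DMSO and 100% = cells lacking DAX-1 with DMSO; higher inhibition means more luminescence from relief of DAX-1 repression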
DAX1 conf = NR0B1 (human) inhibition, confirmation; shares compounds with DAX1 inh-2; HEK293T StAR-promoter luciferase reporter, SF-1/DAX-1 repression; inhibition, % at 6.8 µM; hit rate 87% among 2,400;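 active = inhibition above the average of every tested compound plus 3 SD, cut at about 3.8% in these data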;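 also: 0% = DAX-1 cells with DMSO and 100% = no DAX-1 control cells with DMSO; active compounds raise luminescence by relieving repression of the StAR reporter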
SF1 AF2mut Luc = counter-screen for DAX1 inhibitors: nonselective inhibitors with SF-1 AF2 mutant. shares compounds with DAX1 inh-2. HEK293 StAR-luciferase, luminescence. inhibition, % at 6.8 µM. hit rate 78% among 2,400. AID 652136;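 active = inhibition above the mean of all tested compounds plus 3 SD, cut at about 3% in these data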;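 also: 0% = DAX-1 transfected cells with DMSO and 100% = cells without DAX-1 with DMSO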
LXRb hcDAF ctr = LXR-beta agonism as hcDAF-12 counter-screen; HEK293 Gal4-LXR tk-luc reporter, luminescence, 24 h; normalized: DMSO 0%, positive control 100%; activation, % at 6.8 µM; shares compounds with hcDAF-12 act; 3,400 tested, under 10 active;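 active = mean percent activation of the reporter above a cutoff set as the average over tested compounds plus their standard deviation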
Target sequence (P55055 whole entry, looked up, the tested form may be a part): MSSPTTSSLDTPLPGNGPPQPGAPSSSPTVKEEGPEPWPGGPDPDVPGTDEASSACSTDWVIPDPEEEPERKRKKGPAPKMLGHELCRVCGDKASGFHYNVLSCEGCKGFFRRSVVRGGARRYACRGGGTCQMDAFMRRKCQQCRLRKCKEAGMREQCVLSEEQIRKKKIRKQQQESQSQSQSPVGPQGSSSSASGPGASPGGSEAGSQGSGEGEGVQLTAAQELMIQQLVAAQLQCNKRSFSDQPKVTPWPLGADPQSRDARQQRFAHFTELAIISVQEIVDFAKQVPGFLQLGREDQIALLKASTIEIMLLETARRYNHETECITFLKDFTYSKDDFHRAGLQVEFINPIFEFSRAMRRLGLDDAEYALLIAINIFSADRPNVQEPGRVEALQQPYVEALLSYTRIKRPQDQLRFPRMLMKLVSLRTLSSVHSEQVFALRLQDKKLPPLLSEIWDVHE
hcDAF12 ag = confirmation of H. contortus DAF-12 agonists. hit rate 61% among 3,400. shares compounds with hcDAF-12 act. activation, % at 6.8 µM. HEK293 hcDAF-12 lit1-tk-luc reporter, luminescence; % of Δ7-dafachronic acid response. AID 743032;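 active = mean activation across triplicate tests above the threshold derived from the earlier primary screen, cut at about 5.5% in these data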;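 also: 0% = DMSO only wells and 100% = 3 µM Δ7-dafachronic acid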
hgDAF12 ag = confirmation of H. glycines DAF-12 agonists; shares compounds with hgDAF12 agonist; HEK293 GAL4-hgDAF12 luciferase reporter, agonist mode; percent of butyrate response; activation, % at 6.8 µM; hit rate 80% among 3,300;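 active = mean activation over triplicate wells above the hit cutoff derived from the earlier primary screen, cut at about 11% in these data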;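 also: 0% = DMSO low control and 100% = 2 mM sodium butyrate high control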
LXR ag 2 = LXR-beta agonism as DAF-12 counter-screen; AID 743051; HEK293 Gal4-LXR luciferase reporter, 24 h; activation, % at 6.8 µM; 3,300 tested, under 10 active; shares compounds with hgDAF12 agonist;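 active = mean activation of the triplicate above a set limit carried over from the primary screen, none filed active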
Starred values were filed as active, the others as inactive; nt = not tested or not shown.

SMILES	ssDAF-12 act	hcDAF-12 act	DAX1 inh-1	hgDAF12 agonist	DAX1 inh-2	DAX1 conf	SF1 AF2mut Luc	LXRb hcDAF ctr	hcDAF12 ag	hgDAF12 ag	LXR ag 2
C=CCn1c(C)cc(C(=O)Cn2nc(C(=O)O)c3ccccc3c2=O)c1C	0.9*	2	2	15*	5.0*	10*	4.0*	nt	nt	13*	1
COC(=O)CSc1nnc(NC(=O)/C=C\c2ccc3c(c2)OCO3)s1	-1	-1	0	-3	0	nt	nt	nt	nt	nt	nt
Cn1c(SCC(=O)c2ccccc2)ncc(C(=O)Nc2ccccc2)c1=O	1	2	0	4	2	nt	nt	nt	nt	nt	nt
O=C(N=Nc1c(O)[nH]c2ccccc12)Nc1ccccc1	1.2*	2	5.6*	17*	5.5*	16*	7.1*	nt	nt	13*	1
CCOc1ccc(CCNC(=O)c2ccccn2)cc1OCC	-2	-1	nt	-1	nt	nt	nt	nt	nt	nt	nt
Cc1nn(C)c(C)c1/C=C(\C#N)C(N)=O	-1	0	0	3	0	nt	nt	nt	nt	nt	nt
Cc1cc(C)n(-c2nc3ccccc3c3nc(C)nn23)n1	-1	-2	1	-2	0	nt	nt	nt	nt	nt	nt
CCOC(=O)c1c(C)[nH]c(N=Nc2ccc(C)cc2)c1C	0	3	4	15*	4.9*	12*	6.0*	nt	nt	18*	1
Nc1nc(=O)c2ccccc2s1	-1	-1	1	-2	0	nt	nt	nt	nt	nt	nt
O=C(NCCc1ccccc1)c1ccccc1NC(=O)C1CCCCC1C(=O)O (configuration not stated)	0	9.3*	nt	18*	4.9*	5.4*	4.3*	1	3	14*	1
CCOC(=O)C(=C1Nc2ccccc2N1)n1c(-c2cccnc2)nc2ccccc21	0	3	nt	15*	5.1*	7.7*	4.4*	nt	nt	13*	1
CCNC(=O)COc1ccc(Br)cc1Cl	-1	0	-1	4	0	nt	nt	nt	nt	nt	nt
CCN(C(=O)CN1CCOCC1)C1(C)C(=O)c2ccccc2C1=O	-1	-1	2	2	0	nt	nt	nt	nt	nt	nt
CC(C)c1ccc(NC(=O)c2csnn2)cc1	1.1*	5	0	13*	4.7*	12*	6.6*	nt	nt	13*	1
O=C(O)c1cc(NN=Nc2ccc(Br)cc2)cc([N+](=O)[O-])c1	0	0	0	7	1	nt	nt	nt	nt	nt	nt
COc1ccc(-c2nc(CC(=O)O)cs2)cc1	-1	-1	2	0	-1	nt	nt	nt	nt	nt	nt
CN(c1ccccc1)S(=O)(=O)c1cccc(NC(=O)COC(=O)C2CCCCC2)c1	-1	1	0	-1	0	nt	nt	nt	nt	nt	nt
Cc1ccc(NC(=O)/C(Cl)=C\c2ccccc2)cc1	1.6*	6.4*	0	17*	6.5*	18*	8.1*	nt	nt	21*	1
CCc1sc(C(=O)Nc2ncccc2O)cc1C	1.0*	7.9*	-2	22*	22*	15*	6.2*	1	7.9*	26*	1
COC(=O)[C@]12C[C@H](CC(=O)N3CCC(c4ccccc4)CC3)C(=O)N(Cc3ccco3)C1=C[C@H](COCc1ccccc1)O[C@@H]2C	-2	-4	nt	-1	-1	nt	nt	nt	nt	nt	nt
O=C(Nc1ccccc1O)c1ccc(NC(=O)C2CC2)cc1	1	9.8*	9.5*	62*	42*	46*	22*	2	7.9*	69*	1
Cc1csc(SCc2nnc(-c3ccccc3Br)o2)n1	1	5	2	16*	6.5*	14*	8.2*	nt	nt	17*	1
CC(C)Oc1cccc(C(=O)NC2=NCCS2)c1	0	1	1	15*	5.0*	5.9*	4.1*	nt	nt	11*	0
CC1CCN(c2nc3ccc(C(=O)NCCCN4CCCCC4C)cc3s2)CC1 (configuration not stated)	1.6*	4	-2	15*	7.2*	12*	7.1*	nt	nt	15*	1
Cc1n(CC(=O)c2ccc(F)cc2)c2ccccc2[n+]1C	-1	2	0	1	-1	nt	nt	nt	nt	nt	nt
SMILES	ssDAF-12 act	hcDAF-12 act	DAX1 inh-1	hgDAF12 agonist	DAX1 inh-2	DAX1 conf	SF1 AF2mut Luc	LXRb hcDAF ctr	hcDAF12 ag	hgDAF12 ag	LXR ag 2
CCC(C)[C@H](NS(=O)(=O)c1ccc(C)cc1)C(=O)N1CCC(C(=O)N2CCC(C(=O)OC)CC2)CC1 (some centres not stated)	-1	2	4	-3	0	nt	nt	nt	nt	nt	nt
Cc1sc2nc[nH]c(=S)c2c1-c1ccccc1	-2	0	1	-3	0	nt	nt	nt	nt	nt	nt
CCCCN1C(C)=CC(=C2C(=O)c3ccccc3C2=O)C=C1C	0	7.5*	1	22*	6.7*	6.1*	3	2	11*	12*	1
CCOC(=O)N1CCN(C(=O)C[C@H]2C[C@@]3(C(=O)OC)C(=C[C@H](C(C)C)O[C@@H]3C3CC3)N(Cc3ccc4c(c3)OCO4)C2=O)CC1	-1	1	nt	-3	-1	nt	nt	nt	nt	nt	nt
O=C(Nc1cccc(Cl)c1)Nc1ccccc1C(=O)O	-1	5	-1	14*	4.7*	11*	7.6*	nt	nt	15*	1
CC(=O)c1cc(-c2ccccc2)c(=O)n2c1CCC2	-1	1	nt	1	0	nt	nt	nt	nt	nt	nt
Cc1ccc(-c2nc3ccc(C)cn3c2Cc2ccsc2)cc1	0	5	nt	17*	11*	7.0*	3.0*	nt	nt	1	0
Cc1noc(C)c1COc1cccc(C(=O)NCc2cccc(Cl)c2)c1	-1	-2	0	-4	-1	nt	nt	nt	nt	nt	nt
Cc1cccc2cc(/C=N/Nc3ccc(C(=O)O)cc3)c(Cl)nc12	0	6.0*	4	19*	8.9*	37*	15*	nt	nt	25*	1
Cc1ccc(C(C#N)=Cc2ccc3c(c2)OCO3)cc1	1	5	4	18*	6.8*	11*	5.0*	nt	nt	21*	1

Source: PubChem
